Source: PubChem BioAssay (National Center for Advancing Translational Sciences (NCATS))
Shown are actives, neighbours in structure and some others; about 1% of the full set was active somewhere.
SNCA expr inh – reduces expression of the alpha-synuclein gene; 140,000 tested, 0.17% active; HEK-293 SNCA-luciferase knock-in, luminescence, 24 h; Potency, µM (top dose mostly 57.2 µM), hits mostly inhibitors; also: nearly all actives have a fitted effect of over 45% in size
GPT2 inh – inhibitors of human GPT2 alanine aminotransferase; Recombinant GPT2, coupled pyruvate oxidase/HRP Amplex Red fluorescence; Potency, µM (top dose mostly 57.7 µM), actives largely listed as inhibitors; 100,000 tested, 0.25% active; also: nearly all actives have a fitted effect of over 60% in size
Target sequence (Q8TD30 whole entry, looked up): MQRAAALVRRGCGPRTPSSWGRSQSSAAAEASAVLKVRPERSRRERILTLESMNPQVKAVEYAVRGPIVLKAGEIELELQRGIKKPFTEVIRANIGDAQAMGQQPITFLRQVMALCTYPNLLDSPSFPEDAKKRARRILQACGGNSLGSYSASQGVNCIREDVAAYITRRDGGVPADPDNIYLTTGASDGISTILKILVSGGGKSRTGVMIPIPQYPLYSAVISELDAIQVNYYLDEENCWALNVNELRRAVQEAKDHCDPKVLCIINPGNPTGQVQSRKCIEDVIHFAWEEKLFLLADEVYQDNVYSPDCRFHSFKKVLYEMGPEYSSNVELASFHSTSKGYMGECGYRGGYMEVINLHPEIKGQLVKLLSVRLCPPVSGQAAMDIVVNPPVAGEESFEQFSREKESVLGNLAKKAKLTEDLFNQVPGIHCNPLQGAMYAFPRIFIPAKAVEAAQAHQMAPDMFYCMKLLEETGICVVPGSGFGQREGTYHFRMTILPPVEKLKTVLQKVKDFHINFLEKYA
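GPT2 10ng/uL, a-KG 250uM, L-Ala 2mM, HEPES pH7.5 + 0.0001% Tween; 30 min RT. Then Amplex mix (PO/HRP/ThPP), 30 min RT dark, fluorescence. AOA 50uM used as positive control.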
IP6K1 inhibitor – blocks human inositol hexakisphosphate kinase 1; Q92551; IP6K1 kinase, ADP-Glo luminescence, 2 h; hits give low values; activity change, % (series mostly up to about 58 µM); 140,000 tested, 0.81% active; in the data active = activity change below about -25%
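ADP-Glo luminescence measures ADP made by human IP6K1 during a 2 h RT reaction with ATP/IP6 (mix at 1.3 mM/130 uM); top library doses 57.5 and 19.1 uM final.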
HEK293 viab – reduces viability of HEK-293 SNCA reporter cells | HEK-293-SNCA-luc viability, GF-AFC fluorescence, 24 h | Potency, µM (titrated, usually from 57.1 µM), actives largely listed as cytotoxic | 150,000 tested, 0.12% active | AID 1671193; also: nearly all actives have a fitted effect of over 30% in size
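HEK-293-SNCA-luc cells (1500/well) plated 24 h, then exposed 24 h to a dilution series; GF-AFC added 30 min at 37C, fluorescence 405/540 nm; normalised to medium-only and DMSO wells, Hill fit.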
Each line names hits and unclear results; the compound was inactive in the other large screens; ! = not confirmed by another sample. Unless noted, calls follow the shape of the dose curve; as a rule, active = well fitted curve in the direction sought with a large enough effect; inconclusive = small, poorly fitted or top-dose-only effect, or another doubt; inactive = no such curve, though single readings can be large; an effect the other way counts as inactive or inconclusive.

C[C@H](C(=O)N1CCCC1)C1CC[C@@]2(C)Cc3sc(-c4ccccc4)nc3[C@@H](C)[C@@H]2[C@H]1O (stereo partly specified)	SNCA expr inh 4.5µM
Cc1ccc(-n2ncc3c(N4CCCCC4)ncnc32)cc1Cl	SNCA expr inh 7.08µM (no result: GPT2 inh)
Cc1cccc(CC(=O)Nc2cccc(-c3nc4cccnc4s3)c2)c1	none (no result: GPT2 inh)
COCCN1CCC2(C1)CN(C)c1ccc(C(=O)Nc3ccc(F)cc3)cc12 (stereo unspecified)	none
COc1ccccc1-c1nc2cc(NC(=O)c3ccccc3Cl)ccc2o1	none (no result: GPT2 inh)
O=C(CCC1CCN(c2cc(NC3CC3)ncn2)CC1)NCC1CC1	SNCA expr inh 1.4µM
Cc1ccc(/C=C/c2onc(C)c2S(=O)(=O)N2CCC(C(=O)NCc3ccco3)CC2)cc1	none (no result: GPT2 inh)
COc1ccc(N2CCN(CC(O)COc3ccc(C)c(C)c3)CC2)cc1 (stereo unspecified)	none (no result: GPT2 inh)
O=C(CSCc1ccc(F)cc1)N1CCc2c([nH]c3ccccc23)C1c1ccc(Cl)cc1 (stereo unspecified)	SNCA expr inh 10µM (no result: GPT2 inh)
CCSc1ncc(Cl)c(C(=O)Nc2nnc(CC)s2)n1	none (no result: GPT2 inh)
CCOC(=O)c1ccc(O)c(O)c1	GPT2 inh 28.2µM
CC(C)C[C@@H](C=O)NC(=O)[C@H](CC(C)C)NC(=O)[C@H](CC(C)C)NC(=O)OCc1ccccc1	SNCA expr inh 0.607µM, HEK293 viab inconclusive (no result: IP6K1 inhibitor)
COc1ccc(N2CC3CCC(C2)N3Cc2cccc(-c3cccnc3)c2)cc1	SNCA expr inh inconclusive, GPT2 inh 6.31µM
Cc1ccc(-c2c(C(=O)CCl)n(CCCO)c3ncnc(N)c23)cc1	GPT2 inh inconclusive, HEK293 viab 23.8µM (no result: SNCA expr inh)
COCCN1CCC2(C1)CN(C)c1ccc(C(=O)Nc3ccccc3)cc12 (stereo unspecified)	SNCA expr inh 10µM
O=C(NCC1(COc2cccnc2)C[C@@H](O)[C@@H](O)C1)C1CC1 (stereo partly specified)	SNCA expr inh inconclusive, HEK293 viab inconclusive
CCN(C)C(=O)C(C)N1CCc2onc(-c3ccc(-c4ccccc4)cc3)c2C1 (stereo unspecified)	GPT2 inh inconclusive
Cc1ccc(-n2ncc3c(N4CCCCCC4)ncnc32)cc1Cl	none (no result: GPT2 inh)
CCS(=O)(=O)c1ncc(Cl)c(C(=O)N(Cc2ccccc2)Cc2ccco2)n1	SNCA expr inh inconclusive, HEK293 viab 8.9µM (no result: GPT2 inh)
Cc1cccc(Cn2cc3c(=O)n(CC(=O)Nc4ccc(C)c(F)c4)nc-3c3cc(F)ccc32)c1	SNCA expr inh 22µM (no result: GPT2 inh)
CCS(=O)(=O)c1ncc(Cl)c(C(=O)Nc2ccccc2)n1	SNCA expr inh 2.24µM, HEK293 viab 7.08µM (no result: GPT2 inh)
Cc1ccccc1CN1C(=O)c2ccccc2Sc2ccc(C(=O)O)cc21	none (no result: GPT2 inh)
CCc1ccc(CNC(=O)c2cc3c(=O)oc4ccc(C)cc4c3s2)cc1	none (no result: GPT2 inh)
CCS(=O)(=O)c1ncc(Cl)c(C(=O)N2CCN(c3ccc(OC)cc3)CC2)n1	SNCA expr inh inconclusive, HEK293 viab 14.1µM (no result: GPT2 inh)
Cc1ccc(-n2ncc3c(N4CCCCC4)ncnc32)cc1	SNCA expr inh 0.891µM (no result: GPT2 inh)
Cc1ccc(CNC(=O)c2nc(S(=O)(=O)Cc3ccc(C)cc3)ncc2Cl)cc1	none (no result: GPT2 inh)
CCNc1cc(N2CCC(CCC(=O)NC3CCCC3)CC2)ncn1	SNCA expr inh 2.2µM, GPT2 inh inconclusive
N#Cc1ccc(Nc2nc(-c3ccc(O)cc3O)cs2)cc1C(F)(F)F	HEK293 viab 11.9µM (no result: SNCA expr inh)
Cc1cccc(NC(=O)c2nc(S(C)(=O)=O)ncc2Cl)c1	SNCA expr inh inconclusive, HEK293 viab 20µM (no result: GPT2 inh)
CN(C)CCN(Cc1ccc(-c2ccc(CNCCc3ccccc3)cc2)cc1)C(=O)CCC1CCCC1	HEK293 viab 19µM (no result: SNCA expr inh)
Cc1ccc(/C=C/c2nc3ccccc3n2S(=O)(=O)c2cccc(Cl)c2)cc1	SNCA expr inh inconclusive, IP6K1 inhibitor -51.3 (no result: GPT2 inh)
O=C(c1ccc(Nc2nccc(-c3cc4ccccc4s3)n2)cc1)N1CCC(N2CCCC2)CC1	SNCA expr inh inconclusive, GPT2 inh inconclusive, HEK293 viab 30µM!
O=C(Cc1ccccc1)N1CCN(c2ccnc3ccnn23)CC1	none
CSc1ccc(-c2cccc(C(=O)NCCNC(=O)C3CCCC3)c2)cc1	none
CCS(=O)(=O)c1ncc(Cl)c(C(=O)NCc2ccc(OC)cc2)n1	SNCA expr inh 22.4µM, HEK293 viab inconclusive (no result: GPT2 inh)
N#CC1C(=O)Nc2scc(-c3ccc(-c4ccccc4O)cc3)c2C1=O (stereo unspecified)	none (no result: SNCA expr inh)
Cc1ccc(-c2noc(-c3ccc(N4CCCCC4)c([N+](=O)[O-])c3)n2)cc1	none (no result: GPT2 inh)
COc1ccc(CN2CC3(CCN(C(=O)c4cccnc4)CC3)C2=O)cc1	none
